Here are results for 34 compounds from article PMC5540273 (PLoS ONE, 2017).
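Also: KINOMEscan kinase panel screen.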

In the experiment the test system is MRCKA. The following applies: concentration: 1 μM,replicates: in singlicate; n = 1.
`C[C@@H](Oc1cc(-n2cnc3cc(-c4ccncc4)ccc32)sc1C(N)=O)c1ccccc1Cl` [GSK479719]: the “%Inh” value is 0%.
On to `COc1cc2c(Nc3ccc(NC(=O)c4ccccc4)cc3)ncnc2cc1OCCCN1CCOCC1` [GSK301329], for which the “%Inh” value stood at 0%.
`Cc1cccc(-c2nc(Nc3ccncc3)c3sccc3n2)n1` [GW869641]: the “%Inh” value is 67%.
For `Cl.Cl.NC[C@H](CC1CCCCC1)NC(=O)c1ccc(-c2ccnc3[nH]ccc23)s1` [GSK1581428], the “%Inh” value worked out at 97.1%.
In the case of `Cc1ccc(Nc2ccnc(Nc3ccc4c(c3)CS(=O)(=O)C4)n2)cc1O.Cl` [GW579362], the “%Inh” value is 9%.
In the case of `CCOC(=O)N1CCC(n2cnc(-c3ccc(F)cc3)c2-c2ccnc(N)n2)CC1` [SB-219952] it was 20%.
On to `CS(=O)(=O)c1cccc(CNc2nc(Nc3ccc4c(c3)[C@@H]3C[C@@H]4CNC3=O)ncc2C(F)(F)F)c1`, for which the “%Inh” value came to 0%.
On to `O=C(Nc1ccc(Oc2ccc3nc(NC(=O)C4CC4)cn3n2)c(F)c1)c1cccn(-c2ccccc2)c1=O`, for which the “%Inh” value was 0%.
On to `Cc1ccc(C(=O)Nc2ccc(Oc3ccc4nc(NC(=O)C5CC5)cn4c3)c(F)c2)c(=O)n1-c1ccccc1`, for which the “%Inh” value stood at 0%.
On to `CCN1CCN(CCCC(=O)Nc2n[nH]c3nc(-c4ccc(O)cc4)c(Br)cc23)CC1` [SB-731579], for which the “%Inh” value came out at 0%.
In the case of `COC(=O)c1cccc(NC(=O)NC2CCN(c3ccnc(Nc4cc(OC)c(OC)c(OC)c4)n3)C2)c1` (stereo not shown) [GSK1379767] it was 14%; in that of `Cn1cc(-c2cccc3c(N)c(C(N)=O)nnc23)cn1`, 20%; in that of `Cn1ccc2ncnc(Oc3ccc(NC(=O)Nc4cccc(C(F)(F)F)c4)c(F)c3)c21`, 4%.
The result for `COc1cc(Nc2nccc(N3CCC(NC(=O)c4cccc(C#N)c4)C3)n2)cc(OC)c1OC` (stereo not shown) [GSK1379751] reads 18%; that for `c1ccc(Oc2ccc(Nc3ccnc4ccc(-c5ccccn5)cc34)cc2)cc1` [GW407034], 2%.
The result for `C[C@@H](Oc1cc(-n2cnc3cc(-c4cnn(C)c4)ccc32)sc1C(N)=O)c1ccccc1Cl` [GSK580432] reads 20%.
Regarding `FC(F)(F)c1cc(Br)cc(Nc2nccc(-c3cnn4ncccc34)n2)c1` [GW810578], the “%Inh” value is 0%.
In the case of `COc1cccc(CNC(=O)NC2CCN(c3ccnc(Nc4cc(OC)c(OC)c(OC)c4)n3)C2)c1` (stereo not shown) [GSK1379765] it was 17%.
The result for `Cc1n[nH]c2cc(Nc3ccnc(Nc4cccc(CN5CCOCC5)c4)n3)ccc12` [GW682569] reads 1%; that for `O=C(NCC1CC1)c1ccc(-c2cc(C(=O)NC3CC3)ccc2F)cc1` [GW810445], 0%.
In the case of `Cc1nnc(-c2ccc3occ(-c4ccc(S(C)=O)cc4)c3n2)o1` (stereo not shown) it was 0%; in that of `COC(=O)c1cccc(NC(=O)NC2CCN(c3ccnc(NCc4ccc(F)cc4)n3)CC2)c1` [GSK1379860], 12%.
Regarding `Cc1cccc2c(-c3ccncc3)c(-c3ccc(F)cc3)nn12.Cl` [GW461487], the “%Inh” value is 0%.
With `O=C(Nc1n[nH]c2cc(-c3ccco3)ccc12)C1CC1` [SB-737447], the “%Inh” value stood at 25%.
As for `CN(c1ccccc1CNc1nc(Nc2ccc3c(c2)CC(=O)N3)ncc1C(F)(F)F)S(C)(=O)=O`, the “%Inh” value came to 0%.
The result for `CC(=O)Nc1nc2cnc(Nc3cc(NC(=O)c4cccc(CC(C)(C)C#N)c4)ccc3C)nc2s1` reads 0%.
In the case of `COc1ccc(Nc2nccc(N3CCC(NC(=O)c4cccc(C#N)c4)C3)n2)cc1` (stereo not shown) [GSK1379730], the “%Inh” value is given as 0%.
The result for `CS(=O)c1ccc(-c2coc3ccc(-c4n[nH]c(=O)o4)cc23)cc1` (stereo not shown) reads 4%.
For the compound `CS(=O)(=O)Nc1ccc(-c2ccnc3[nH]ccc23)cc1` [GSK993273], the “%Inh” value is 12%.
On to `Cn1ccc2ncnc(Oc3ccc(NC(=O)Nc4cnn(C(C)(C)C)c4)c(Cl)c3)c21`, for which the “%Inh” value was found to be 0%.
The result for `Cl.c1ccc(Oc2ccc(Nc3ccnc4cc(-c5ccc(CN6CCNCC6)o5)ccc34)cc2)nc1` [GW567142] reads 0%; that for `CSc1nccc(-c2c(-c3ccc(F)cc3)ncn2CCCN2CCOCC2)n1.Cl` [SB-217146], 0%; that for `C[C@@H](Oc1cc(-n2cnc3ccc(-c4ccncc4)cc32)sc1C(N)=O)c1ccccc1Cl` [GSK483724], 0%.
The result for `Nc1nccc(-c2ccc3c(N)n[nH]c3c2)n1` [GSK1034945] reads 11%.
